{"source": "paper PMC11995724", "about": "“Antibiotic target discovery by integrated phenotypic and activity-based profiling of electrophilic fragments” (Cell chemical biology, 2025)", "note": "Out of some 3,200 compounds screened, about 110 (3.4%) showed an effect of 50% or more. The list comes from a sample in which strong results are over-represented; it also holds similar structures and randomly drawn compounds.", "data": [{"system": "T1, V. cholerae SAD30", "T1 construct": "SAD30", "parameters": "species or system S. aureus MSSA476 (TSB) or V. cholerae SAD30 (LB); 384-well bacterial growth screen at 25 uM, OD600 relative to DMSO control", "conditions": "relative growth, OD600, LB; 25 µM; inhibitor", "units": {"% of control remaining": "%"}, "values": [{"smiles": "O=C(CCl)c1cc2c3c(c1)CC(=O)N3CCC2", "note": "[10-G16, 6-(2-chloroacetyl)-1-azatricyclo[6.3.1.0,4,12]dodeca-4(12),5,7-trien-2-one]", "% of control remaining": 27.7421}, {"smiles": "COc1ccc(Cl)cc1NC(=O)C(C)Cl", "note": "(centres unmarked) [6-G16, 2-chloro-N-(5-chloro-2-methoxyphenyl)propanamide]", "% of control remaining": 89.3355}, {"smiles": "O=C1C=CC(=O)N1CCc1ccc(F)cc1", "note": "[10-C21, 1-[2-(4-fluorophenyl)ethyl]-2,5-dihydro-1H-pyrrole-2,5-dione]", "% of control remaining": 34.7555}, {"smiles": "COc1cccc([C@H]2C[C@H](N(C)C(=O)C(C)Cl)C2)c1", "note": "(some centres unmarked) [6-B17, 2-chloro-N-methyl-N-[(1r,3r)-3-(3-methoxyphenyl)cyclobutyl]propanamide]", "% of control remaining": 89.6388}, {"smiles": "CS(=O)(=O)N1CCCc2cc(C(=O)CCl)ccc21", "note": "[10-H19, 2-chloro-1-(1-methanesulfonyl-1,2,3,4-tetrahydroquinolin-6-yl)ethan-1-one]", "% of control remaining": 22.9106}, {"smiles": "CC(Cl)C(=O)NCC1CN(c2nncs2)CCO1", "note": "(centres unmarked) [7-O03, 2-chloro-N-{[4-(1,3,4-thiadiazol-2-yl)morpholin-2-yl]methyl}propanamide]", "% of control remaining": 90.798}, {"smiles": "C=CC(=O)NC(c1nc(C)cs1)C1CC1", "note": "(centres unmarked) [3-D21, N-[cyclopropyl(4-methyl-1,3-thiazol-2-yl)methyl]prop-2-enamide]", "% of control remaining": 100.912}, {"smiles": "O=C1C=CC(=O)N1c1cnccn1", "note": "[10-P07, 1-(pyrazin-2-yl)-2,5-dihydro-1H-pyrrole-2,5-dione]", "% of control remaining": 97.4089}, {"smiles": "C=CC(=O)Nc1cc(NC(=O)c2ccc([N+](=O)[O-])o2)ccc1F", "note": "[3-J04, N-[4-fluoro-3-(prop-2-enamido)phenyl]-5-nitrofuran-2-carboxamide]", "% of control remaining": -0.1875}, {"smiles": "O=C(CCl)N1N=C(c2cccs2)CC1c1cccc(O)c1", "note": "(stereo not drawn) [6-L04, 2-chloro-1-[5-(3-hydroxyphenyl)-3-(thiophen-2-yl)-4,5-dihydro-1H-pyrazol-1-yl]ethan-1-one]", "% of control remaining": 102.076}, {"smiles": "O=C1C=CC(=O)N1c1cc(C(F)(F)F)ccc1Cl", "note": "[10-G09, 1-[2-chloro-5-(trifluoromethyl)phenyl]-2,5-dihydro-1H-pyrrole-2,5-dione]", "% of control remaining": 26.3394}, {"smiles": "O=C(CCl)Nc1ccc(SC(F)F)cc1", "note": "[4-B10, 2-chloro-N-{4-[(difluoromethyl)sulfanyl]phenyl}acetamide]", "% of control remaining": 104.205}, {"smiles": "C=CC(=O)N(CC)Cc1nc2ccsc2c(=O)[nH]1", "note": "[3-P16, N-ethyl-N-({4-oxo-3H,4H-thieno[3,2-d]pyrimidin-2-yl}methyl)prop-2-enamide]", "% of control remaining": 108.146}, {"smiles": "O=C(CCl)NCCC1=CCCCC1", "note": "[4-H05, 2-chloro-N-[2-(cyclohex-1-en-1-yl)ethyl]acetamide]", "% of control remaining": 111.451}, {"smiles": "CC(Cl)C(=O)Nc1cc([N+](=O)[O-])ccc1Cl", "note": "(stereo not drawn) [6-I14, 2-chloro-N-(2-chloro-5-nitrophenyl)propanamide]", "% of control remaining": 87.6671}, {"smiles": "CC(NC(=O)C(C#N)=Cc1ccco1)c1cccc(-n2cccn2)c1", "note": "(centres unmarked) [9-J04, 2-cyano-3-(furan-2-yl)-N-{1-[3-(1H-pyrazol-1-yl)phenyl]ethyl}prop-2-enamide]", "% of control remaining": 81.5092}, {"smiles": "CC(c1ccccc1F)N1CCCC(NC(=O)CCl)C1=O", "note": "(centres unmarked) [5-I10, 2-chloro-N-{1-[1-(2-fluorophenyl)ethyl]-2-oxopiperidin-3-yl}acetamide]", "% of control remaining": 94.4836}, {"smiles": "C=CC(=O)N1CCCCC(S(C)(=O)=O)C1", "note": "(centres unmarked) [2-E17, 1-(3-methanesulfonylazepan-1-yl)prop-2-en-1-one]", "% of control remaining": 92.6662}, {"smiles": "COc1cc(OC)c(C(=O)CCl)c(OC)c1", "note": "[10-L04, 2-chloro-1-(2,4,6-trimethoxyphenyl)ethan-1-one]", "% of control remaining": 98.344}, {"smiles": "C=CC(=O)N[C@H]1CCN(S(=O)(=O)c2ccccc2)C1", "note": "[3-P11, N-[(3S)-1-(benzenesulfonyl)pyrrolidin-3-yl]prop-2-enamide]", "% of control remaining": 106.205}, {"smiles": "C=CC(=O)N1CCC(C(=O)N2CCC[C@H]2c2ncn[nH]2)CC1", "note": "[2-D12, 1-{4-[(2S)-2-(1H-1,2,4-triazol-5-yl)pyrrolidine-1-carbonyl]piperidin-1-yl}prop-2-en-1-one]", "% of control remaining": 91.1223}, {"smiles": "CCOc1ccc(C(=O)C(C)Cl)cc1", "note": "(centres unmarked) [10-G06, 2-chloro-1-(4-ethoxyphenyl)propan-1-one]", "% of control remaining": 103.331}, {"smiles": "CC(Cl)C(=O)N(CCc1ccc(F)cc1F)C(C)C", "note": "(centres unmarked) [6-D18, 2-chloro-N-[2-(2,4-difluorophenyl)ethyl]-N-(propan-2-yl)propanamide]", "% of control remaining": 71.5897}, {"smiles": "Cc1ccccc1-n1c(C)cc(C(=O)CCl)c1C", "note": "[10-H20, 2-chloro-1-[2,5-dimethyl-1-(2-methylphenyl)-1H-pyrrol-3-yl]ethan-1-one]", "% of control remaining": 100.526}, {"smiles": "Cc1cc(C=C(C#N)C(N)=O)c(C)n1-c1cccc2ccccc12", "note": "[9-I12, 2-cyano-3-[2,5-dimethyl-1-(naphthalen-1-yl)-1H-pyrrol-3-yl]prop-2-enamide]", "% of control remaining": 52.4133}, {"smiles": "O=C1C=CC(=O)N1c1ccc(F)cc1F", "note": "[10-F15, 1-(2,4-difluorophenyl)-2,5-dihydro-1H-pyrrole-2,5-dione]", "% of control remaining": 26.4952}, {"smiles": "C=CC(=O)Nc1cc(C)nn1-c1ccccc1F", "note": "[2-C15, N-[1-(2-fluorophenyl)-3-methyl-1H-pyrazol-5-yl]prop-2-enamide]", "% of control remaining": 95.1365}, {"smiles": "Cn1nc(C(F)(F)F)cc1CN(C(=O)CCl)C1CCCC1", "note": "[5-C16, 2-chloro-N-cyclopentyl-N-{[1-methyl-3-(trifluoromethyl)-1H-pyrazol-5-yl]methyl}acetamide]", "% of control remaining": 89.1037}, {"smiles": "N#Cc1ccc(OC2CN(C(=O)CCl)C2)cc1", "note": "[5-K07, 4-{[1-(2-chloroacetyl)azetidin-3-yl]oxy}benzonitrile]", "% of control remaining": 141.893}]}]}
